The panel holds about 83,000 compounds, 20% with a hit somewhere; the sample as a whole holds those more often.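 Negative percent growth values reflect cell death: -40 means 40% of the cells present at the start died, and -100 means all died.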 Values without a mark were called inactive. Active and inactive are the calls of the source. How the source made its calls: active means growth percent below 10; inactive means the rest.
Experiments:
Test in all cases: NCI-60 one-dose screen, 48 h (100 = growth as untreated, 0 = no growth, -100 = all killed)
NCI-H460 lung = details: 10 µM unless noted
K-562 leukemia = details: 10 µM unless noted
MALME-3M melanoma = details: 10 µM unless noted
RXF 393 renal = details: 10 µM unless noted
SF-295 CNS = details: 10 µM unless noted
UACC-257 melanoma = details: 10 µM unless noted
SNB-75 CNS = details: 10 µM unless noted
U251 CNS = details: 10 µM unless noted
SK-MEL-5 melanoma = details: 10 µM unless noted
SK-MEL-2 melanoma = details: 10 µM unless noted
SN12C renal = details: 10 µM unless noted
UO-31 renal = details: 10 µM unless noted
HL-60(TB) leukemia = details: 10 µM unless noted
MOLT-4 leukemia = details: 10 µM
SR leukemia = details: 10 µM
IGROV1 ovarian = details: 10 µM
BT-549 breast = details: 10 µM
HCT-116 colon = details: 10 µM unless noted
HCC-2998 colon = details: 10 µM unless noted
RPMI-8226 leukemia = details: 10 µM unless noted

`[N-]=[N+]=NC(C(=O)O)c1ccccc1` (stereo not given) was tested. Which growth (NCI-H460 lung) did it give?
Its growth is 115%.

And the growth (K-562 leukemia)?
Its growth is 94.3%.

What about the growth (MALME-3M melanoma) of the same molecule?
The growth was 106%.

What about the growth (RXF 393 renal) of the same molecule?
The growth was 140%.

And the growth (SF-295 CNS)?
Its growth is 102%.

And the growth (UACC-257 melanoma)?
The growth was 98.3%.

And the growth (SNB-75 CNS)?
Its growth is 96.6%.

And the growth (U251 CNS)?
The growth was 104%.

And the growth (SK-MEL-5 melanoma)?
The growth was 116%.

And the growth (SK-MEL-2 melanoma)?
Its growth is 99.5%.

What about the growth (SN12C renal) of the same molecule?
The growth was 119%.

What about the growth (UO-31 renal) of the same molecule?
Its growth is 88.9%.

And the growth (HL-60(TB) leukemia)?
The growth was 89.4%.

And the growth (MOLT-4 leukemia)?
Its growth is 87.4%.

And the growth (SR leukemia)?
The growth was 83.9%.

And the growth (IGROV1 ovarian)?
Its growth is 98%.

What about the growth (BT-549 breast) of the same molecule?
The growth was 114%.

What about the growth (HCT-116 colon) of the same molecule?
The growth was 101%.

And the growth (HCC-2998 colon)?
Its growth is 96.9%.

How did the growth (NCI-H460 lung) turn out when `O=S(=O)(F)c1ncnc2nc[nH]c12` was run?
The growth was 103%.

What about the growth (K-562 leukemia) of the same molecule?
The growth was 92.3%.

And the growth (MALME-3M melanoma)?
The growth was 100%.

What about the growth (RXF 393 renal) of the same molecule?
Its growth is 101%.

What about the growth (SF-295 CNS) of the same molecule?
Its growth is 104%.

What about the growth (UACC-257 melanoma) of the same molecule?
Its growth is 105%.

And the growth (SNB-75 CNS)?
The growth was 87.3%.

And the growth (U251 CNS)?
Its growth is 98.5%.

What about the growth (SK-MEL-5 melanoma) of the same molecule?
Its growth is 96.2%.

What about the growth (SK-MEL-2 melanoma) of the same molecule?
The growth was 85.8%.

What about the growth (SN12C renal) of the same molecule?
Its growth is 91.8%.

And the growth (UO-31 renal)?
Its growth is 66.9%.

And the growth (HL-60(TB) leukemia)?
The growth was 97.2%.

What about the growth (MOLT-4 leukemia) of the same molecule?
Its growth is 89.2%.

And the growth (IGROV1 ovarian)?
The growth was 103%.

And the growth (BT-549 breast)?
Its growth is 100%.

What about the growth (HCT-116 colon) of the same molecule?
Its growth is 100%.

What about the growth (HCC-2998 colon) of the same molecule?
The growth was 101%.

For `Oc1ccc(Br)cc1CN1CCN(Cc2ccc(Cl)cc2)CC1`, which growth (NCI-H460 lung) is on record?
The growth was 93.1%.

And the growth (K-562 leukemia)?
The growth was -34.3% (active).

And the growth (RXF 393 renal)?
The growth was 76.7%.

What about the growth (UACC-257 melanoma) of the same molecule?
The growth was 86.7%.

What about the growth (SNB-75 CNS) of the same molecule?
Its growth is 51.5%.

And the growth (U251 CNS)?
Its growth is 48.9%.

And the growth (SK-MEL-5 melanoma)?
Its growth is -3.7% (active).

And the growth (SK-MEL-2 melanoma)?
Its growth is 88.2%.

And the growth (UO-31 renal)?
Its growth is 47.4%.

What about the growth (HL-60(TB) leukemia) of the same molecule?
The growth was 47.5%.

And the growth (MOLT-4 leukemia)?
Its growth is 56.1%.

And the growth (SR leukemia)?
The growth was 22.7%.

And the growth (RPMI-8226 leukemia)?
Its growth is 16.7%.

How did the growth (NCI-H460 lung) turn out when `NC(=O)C(Cl)Cl` was run?
Its growth is 100%.

And the growth (K-562 leukemia)?
The growth was 100%.

And the growth (MALME-3M melanoma)?
The growth was 96.6%.

What about the growth (SF-295 CNS) of the same molecule?
The growth was 98.3%.

And the growth (UACC-257 melanoma)?
The growth was 94.8%.

And the growth (SNB-75 CNS)?
Its growth is 96.4%.

What about the growth (SN12C renal) of the same molecule?
The growth was 104%.

What about the growth (UO-31 renal) of the same molecule?
Its growth is 94.6%.

What about the growth (HL-60(TB) leukemia) of the same molecule?
The growth was 80.8%.

And the growth (MOLT-4 leukemia)?
The growth was 109%.

What about the growth (SR leukemia) of the same molecule?
Its growth is 99.5%.

And the growth (RPMI-8226 leukemia)?
The growth was 105%.

What about the growth (IGROV1 ovarian) of the same molecule?
The growth was 102%.

And the growth (BT-549 breast)?
The growth was 111%.

And the growth (HCC-2998 colon)?
Its growth is 120%.

Source: PubChem BioAssay (NCI)
